Data taken from PubChem BioAssay.
Values without a mark were called inactive. The source made the active and inactive calls.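 Rule for the calls, unless noted: active = viability loss from added drug above about 55%, and viability with drug at most 40%, in both replicates (limit read from the data, passing the limit was not always enough); inconclusive = both conditions met in only one replicate; inactive = neither replicate meets both conditions.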

Experiment: H69AR cell proliferation blockers – human, duplicate replicates, primary screen (AID 580;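 active = viability at or under a set limit in both replicates, limit being median viability minus 3 SD, cut at about 48% in these data, passing the limit was not always enough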;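 note: 100% = mean luminescence of untreated wells and 0% = no signal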)
Conditions: H69AR lung tumor cells viability, ATP luminescence, 72 h; at 10 µM; active compounds read low
`COC(=O)c1cccc(NC(=O)CN2CCN(Cc3ccccc3)CC2)c1` showed a viability of 90.5%. `CN(C)CCC(c1ccc(Br)cc1)c1ccccn1` (centres undefined) gave a viability of 102%. For `CCCn1c(SCC(=O)NC(=O)NCc2ccco2)n[nH]c1=O`, the viability was 96.6%. For `Cc1ccc(C2=N/C(=C/N3CCOCC3)C(=O)O2)cc1`, the viability was 90.6%. Work on `O=C(NCc1ccco1)c1ccc2c(=O)n(CC3CCCO3)c(=S)[nH]c2c1` (centres undefined) yielded a viability of 94.4%. For `Cc1cc(-c2ccccc2)nnc1NCCN1CCOCC1`, the viability was 89.7%. In the case of `CN(C)CCOC(=O)C(c1ccccc1)C1(O)CCCC1` (centres undefined), the viability is reported as 102%. Molecule `CCOC(=O)N1CCC(NC(=O)Cn2ncc3c4ccccc4n(C)c3c2=O)CC1` has a viability of 97.5%. Work on `COc1cccc(NC(=O)N(Cc2ccco2)C(C)c2cccs2)c1` (centres undefined) yielded a viability of 89.8%. Molecule `C=CCN=C1SCC(=O)N1S(=O)(=O)c1ccc(C)cc1` has a viability of 113%. For `Cc1ccc(S(=O)(=O)N2CCN(c3nc(C(C)C)c4c(c3C#N)CC(C)(C)OC4)CC2)cc1`, the viability was 79.6%. Work on `O=C(O)Cc1ccc(-c2ccccc2)cc1` yielded a viability of 85.7%. Work on `Cc1ccc2nc(NC(=O)C3CCCN(S(=O)(=O)c4cccc5nonc45)C3)sc2c1` (centres undefined) yielded a viability of 76%. With `O=C(NCCCN1CCCC1=O)C1CCN(S(=O)(=O)N2CCOCC2)CC1` the viability was 100%. In the case of `CC1CCCC(C)N1CCNC(=O)C1CCN(S(=O)(=O)N2CCCCC2)CC1` (centres undefined), the viability is reported as 104%. Work on `O=C(CSc1nnc(-c2ccccn2)n1Cc1ccccc1)N1CCCC1` yielded a viability of 98.8%. `C[C@H](CS)C(=O)N1CCC[C@H]1C(=O)O` showed a viability of 99.8%. Work on `c1ccc(-c2ccc(-c3ccccn3)nn2)nc1` yielded a viability of 59.4%. `CS(=O)(=O)N(CC(=O)NCc1ccncc1)Cc1ccc(Cl)cc1` showed a viability of 98.3%. With `O=C(CCn1c(=O)oc2ccccc21)N1CCN(c2ccccc2Cl)CC1` the viability was 11.2% (active). Molecule `CC(C)Oc1cc2oc(=O)c3c(c2cc1Cl)CCC3` has a viability of 98.2%. `CC(=O)C1=C(NC(=O)c2ccccc2F)C[C@@H]2[C@H]1C2(C)C` gave a viability of 91.3%. With `CCOC(=O)Cn1nnnc1CN(Cc1ccc(OC)cc1)Cc1cc2cc(C)ccc2[nH]c1=O` the viability was 94.3%. In the case of `Cc1ccc(CN2C(=O)CCC2C(=O)NCCCN2CCCC(C)C2)cc1` (centres undefined), the viability is reported as 97.4%.

Experiment: MRP1 drug-resistance reversers in H69AR cells – cell-based, doxorubicin co-treatment, pilot screen (AID 601)
Conditions: H69AR cells + 2 uM doxorubicin, CellTiter-Glo, 72 h; at 10 µM; active compounds read high
Work on `Cc1c(CNCc2cccs2)c(C(=O)O)c(C)n1Cc1ccccc1` yielded a differential viability (reversal) of 5.63%. In the case of `Cc1ccc(OCC(O)Cn2c(NCCc3ccccc3)nc3c2c(=O)[nH]c(=O)n3C)cc1` (centres undefined), the differential viability (reversal) is reported as -5.09%. `COC(=O)CN(Cc1ccco1)S(=O)(=O)c1ccccc1` showed a differential viability (reversal) of -3.33%. In the case of `CCc1[nH]nc2c1C1(CCN(C(=O)OCc3ccccc3)CC1)C(C#N)=C(N)O2`, the differential viability (reversal) is reported as -0.55%. For `Cc1cc(C(=O)Nc2c(C)n(C)n(-c3ccccc3)c2=O)c(C)o1`, the differential viability (reversal) was 11.8%. `O=C(NCc1cccs1)c1cc2c(s1)CS(=O)(=O)C2` gave a differential viability (reversal) of 4.27%. With `Cc1cc(C)nc(-n2nc(C)cc2NC(=O)c2ccc(Br)o2)n1` the differential viability (reversal) was -11.4%. `CCOc1ncccc1C(=O)Nc1ccc(Cl)cc1` gave a differential viability (reversal) of -3.41%. `COc1cccc(NC(=O)C2C3C=CC4(O3)C2C(=O)N(C(C)C)C4C(=O)NC2CCCCC2C)c1` (centres undefined) showed a differential viability (reversal) of 8.79%. In the case of `CCOC(=O)Cc1csc(NC(=O)CSc2nnc(C3CC3)n2C)n1`, the differential viability (reversal) is reported as 6.36%. In the case of `COc1ccccc1OCCOCCn1cnc2ccccc2c1=O`, the differential viability (reversal) is reported as -3.44%. In the case of `O=C(CN1C(=O)CC(c2ccco2)Sc2ccccc21)Nc1ccc2c(c1)OCCO2` (centres undefined), the differential viability (reversal) is reported as 1.83%. With `CCN1CCc2c(C#N)c(N3CCCCC3)nc(NCc3ccccc3)c2C1` the differential viability (reversal) was -10.1%. In the case of `Cn1c(=O)c2c(nc(SCC(=O)N3CCCc4ccccc43)n2C)n(C)c1=O`, the differential viability (reversal) is reported as 7.81%. `Cc1cccc(CC2CC(=O)N(c3ccccc3)C2=O)c1` (centres undefined) showed a differential viability (reversal) of 10.5%. Work on `CCN(CC)S(=O)(=O)c1cccc(-c2nnc(SCCOc3ccccc3C)o2)c1` yielded a differential viability (reversal) of 18.7%. `COC(=O)c1cccc(NC(=O)CN2CCN(Cc3ccccc3)CC2)c1` gave a differential viability (reversal) of -2.89%. Molecule `CN(C)CCC(c1ccc(Br)cc1)c1ccccn1` (centres undefined) has a differential viability (reversal) of 10.6%. For `CCCn1c(SCC(=O)NC(=O)NCc2ccco2)n[nH]c1=O`, the differential viability (reversal) was 1.45%. For `Cc1ccc(C2=N/C(=C/N3CCOCC3)C(=O)O2)cc1`, the differential viability (reversal) was 13.1%. Work on `O=C(NCc1ccco1)c1ccc2c(=O)n(CC3CCCO3)c(=S)[nH]c2c1` (centres undefined) yielded a differential viability (reversal) of 7.56%. `Cc1cc(-c2ccccc2)nnc1NCCN1CCOCC1` showed a differential viability (reversal) of -2.49%. For `CN(C)CCOC(=O)C(c1ccccc1)C1(O)CCCC1` (centres undefined), the differential viability (reversal) was 4.65%. Work on `CCOC(=O)N1CCC(NC(=O)Cn2ncc3c4ccccc4n(C)c3c2=O)CC1` yielded a differential viability (reversal) of -7.6%. Work on `COc1cccc(NC(=O)N(Cc2ccco2)C(C)c2cccs2)c1` (centres undefined) yielded a differential viability (reversal) of 16.8%. For `C=CCN=C1SCC(=O)N1S(=O)(=O)c1ccc(C)cc1`, the differential viability (reversal) was 13.6%. `Cc1ccc(S(=O)(=O)N2CCN(c3nc(C(C)C)c4c(c3C#N)CC(C)(C)OC4)CC2)cc1` showed a differential viability (reversal) of 9.54%. In the case of `O=C(O)Cc1ccc(-c2ccccc2)cc1`, the differential viability (reversal) is reported as -0.76%. In the case of `Cc1ccc2nc(NC(=O)C3CCCN(S(=O)(=O)c4cccc5nonc45)C3)sc2c1` (centres undefined), the differential viability (reversal) is reported as -14.8%. `O=C(NCCCN1CCCC1=O)C1CCN(S(=O)(=O)N2CCOCC2)CC1` showed a differential viability (reversal) of 5.27%. Work on `CC1CCCC(C)N1CCNC(=O)C1CCN(S(=O)(=O)N2CCCCC2)CC1` (centres undefined) yielded a differential viability (reversal) of 13.1%. In the case of `O=C(CSc1nnc(-c2ccccn2)n1Cc1ccccc1)N1CCCC1`, the differential viability (reversal) is reported as 10.9%. `C[C@H](CS)C(=O)N1CCC[C@H]1C(=O)O` showed a differential viability (reversal) of 8.21%. For `c1ccc(-c2ccc(-c3ccccn3)nn2)nc1`, the differential viability (reversal) was -10.1%. `CS(=O)(=O)N(CC(=O)NCc1ccncc1)Cc1ccc(Cl)cc1` showed a differential viability (reversal) of 0.52%. `O=C(CCn1c(=O)oc2ccccc21)N1CCN(c2ccccc2Cl)CC1` gave a differential viability (reversal) of -55.1%. For `CC(C)Oc1cc2oc(=O)c3c(c2cc1Cl)CCC3`, the differential viability (reversal) was 19.7%. Molecule `CC(=O)C1=C(NC(=O)c2ccccc2F)C[C@@H]2[C@H]1C2(C)C` has a differential viability (reversal) of 1.76%. Molecule `CCOC(=O)Cn1nnnc1CN(Cc1ccc(OC)cc1)Cc1cc2cc(C)ccc2[nH]c1=O` has a differential viability (reversal) of -0.605%. For `Cc1ccc(CN2C(=O)CCC2C(=O)NCCCN2CCCC(C)C2)cc1` (centres undefined), the differential viability (reversal) was 8.96%.
